For 38 compounds, growth inhibition results are on record in the supplement of paper PMC5641865, “A screen for kinase inhibitors identifies antimicrobial imidazopyridine aminofurazans as specific inhibitors of the Listeria monocytogenes PASTA kinase PrkA” (The Journal of Biological Chemistry, 2017).

± gives the standard deviation of the averaged measurements.
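Note: End-point A600 read in BHI broth at 37 °C with 2% DMSO, inhibition computed as (1 − OD with compound plus ceftriaxone ÷ OD with ceftriaxone only) × 100.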

This assay concerns Listeria monocytogenes 10403S. Briefly: growth inhibition relative to ceftriaxone-alone control; higher = stronger potentiation of ceftriaxone growth inhibition. The settings on record: 10 µM; ceftriaxone 1 ug/ml; 12 h.
Regarding `c1ccc(-c2n[nH]cc2-c2ccnc(-c3ccc(OCCn4ccnc4)cc3)c2)nc1`, the growth inhibition was -3.25 ± 8%.

As for `O=c1cc(N2CCOCC2)oc2c(-c3cccc4c3sc3ccccc34)cccc12`, the growth inhibition was found to be 26.2 ± 7%. For `CCCCCCCCCCCCc1ccc(S(=O)(=O)Nc2nncs2)cc1` the value was 93.5 ± 11%.

Regarding `O=C1Nc2ccc(I)cc2C1=Cc1cc(Br)c(O)c(Br)c1`, the growth inhibition was 36.9 ± 6%. For `c1cncc(CN2CCC(n3ncc4c(N5CCOCC5)nc(-c5ccc6[nH]ccc6c5)nc43)CC2)c1` the value was 37.1 ± 17%; for `Fc1ccc(-c2ncn(C3CCNCC3)c2-c2ccnc(Oc3ccccc3)n2)cc1`, -4.1 ± 5.5%; for `CO[C@H]1C[C@@H]2CC[C@@H](C)[C@@](O)(O2)C(=O)C(=O)N2CCCC[C@H]2C(=O)O[C@H]([C@H](C)C[C@@H]2CC[C@@H](OCCO)[C@H](OC)C2)CC(=O)[C@H](C)/C=C(\C)[C@@H](O)[C@@H](OC)C(=O)[C@H](C)C[C@H](C)/C=C/C=C/C=C/1C` [Everolimus (RAD001)], 27.5 ± 19%.

`CCCN1CCC=C(c2ccc(Nc3nc(Nc4ccccc4C(N)=O)c4cc[nH]c4n3)c(C)c2)C1`: the growth inhibition was -7.58 ± 1.9%.

As to `CN(C)C(=O)O[C@@H]1CN[C@@H](C#Cc2cc3ncnc(Nc4ccc(OCc5cccc(F)c5)c(Cl)c4)c3s2)C1`, the growth inhibition is -5.56 ± 8.1%. `COc1cc2ncn(-c3cc(OCc4ccccc4Cl)c(C(N)=O)s3)c2cc1OC`: the growth inhibition was -6.56 ± 0.46%. For `CC(C)n1nc(-c2ccc3oc(N)nc3c2)c2c(N)ncnc21` the value was -0.352 ± 1.4%; for `COC(=O)c1cncc(/C=C/c2c(C)cc(O)cc2C)c1`, -6.45 ± 1.7%; for `Cc1cc(O)cc(C)c1/C=C/c1cncc(C(N)=O)c1`, -0.223 ± 2.4%. Next, `C[C@@H]1COC(Nc2ccc3ncnc(Nc4ccc(OCc5nccs5)c(Cl)c4)c3c2)=N1`: 70.8 ± 5%. Next, `COCC(=O)NC/C=C/c1ccc2ncnc(Nc3ccc(Oc4ccc(C)nc4)c(C)c3)c2c1`: -5.16 ± 23%. `CC(C)CC(=O)Nc1n[nH]c2c1CN(C(=O)C1CCN(C)CC1)C2(C)C`: the growth inhibition was -44.3 ± 75%. For `CCc1cc(Nc2nccc(-c3c(-c4ccc(OC)c(C(=O)Nc5c(F)cccc5F)c4)nc4ccccn34)n2)c(OC)cc1N1CCC(N2CCN(S(C)(=O)=O)CC2)CC1` the value was 24.5 ± 8%; for `CC(C)NC[C@@H](C(=O)N1CCN(c2ncnc3c2[C@H](C)C[C@H]3O)CC1)c1ccc(Cl)cc1`, 23.5 ± 8.6%; for `COc1ccc(-c2cc(-c3c[nH]nc3-c3ccccn3)ccn2)cc1`, 3.1 ± 4.7%. Next, `Cn1c(=O)c(F)c(Nc2ccc(I)cc2F)c2c(=O)n(C[C@@H](O)CO)cnc21`: 23 ± 13%. Next, `Fc1cccc(COc2ccc(Nc3ncnc4sc(-c5cccs5)cc34)cc2Cl)c1`: -4.36 ± 4.4%; `Cc1nn(C)c2cc(N(C)c3ccnc(Nc4cccc(S(N)(=O)=O)c4)n3)ccc12`: 10.1 ± 1.2%; `Fc1ccc(-c2nc3n(c2-c2ccncc2)CCS3)cc1`: -8.85 ± 15%.

`COc1cccc(-n2ncc3c(N/N=C/c4ccc(F)cc4)ncnc32)c1`: the growth inhibition was -3.41 ± 1%.

With `COc1cc2nccc(Oc3ccc(NC(=O)Nc4cc(C)on4)c(Cl)c3)c2cc1OC` [Tivozanib (AV-951)], the growth inhibition was determined as 23.7 ± 1.2%. Next, `O=C(O[C@H]1CN[C@H](C#Cc2cc3ncnc(Nc4ccc5c(cnn5Cc5ccccc5)c4)c3s2)C1)N1CCOCC1`: -5.28 ± 15%; `CS(=O)(=O)CCNCc1coc(-c2ccc3ncnc(Nc4ccc(OCc5ccccc5)cc4)c3c2)c1`: 4.98 ± 4.3%; `Cc1ccc(NC(=O)c2cccc(C(C)(C)C#N)c2)cc1Nc1ccc2ncn(C)c(=O)c2c1`: 47.4 ± 11%. Next, `CC(C)(C)c1cc(NC(=O)Nc2ccc(-c3cn4c(n3)sc3cc(OCCN5CCOCC5)ccc34)cc2)no1` [Quizartinib (AC220)]: 35.5 ± 10%; `COc1cc(Nc2nccc(-c3cnn4ncccc34)n2)cc(OC)c1`: -13.8 ± 16%; `O=C1NC(=O)/C(=C/c2ccc(-c3ccc(F)cc3O)o2)S1`: 70.7 ± 9.8%. For `CNC(=O)c1cccc(-c2ccc3c(N4CCOC[C@@H]4C)nc(N4CCOC[C@@H]4C)nc3n2)c1` the value was 1.51 ± 0.18%.

Turning to `CCN1CCC(CC(=O)Nc2n[nH]c3nc(-c4cccs4)c(Br)cc23)CC1`, the growth inhibition stood at 7.98 ± 1.7%. For `COc1cc(Nc2ncc(F)c(Nc3ccc4c(n3)N(COP(=O)(O)O)C(=O)C(C)(C)O4)n2)cc(OC)c1OC` [R788 (Fostamatinib)] the value was 12.5 ± 9.9%. With `Nc1nccc(Oc2ccc(NC(=O)c3c[nH]cc(-c4ccc(F)cc4)c3=O)cc2F)c1Cl`, the growth inhibition is 1.11 ± 36%.

Turning to `Cc1nc(NC(=O)N2CCC[C@H]2C(N)=O)sc1-c1ccnc(C(C)(C)C(F)(F)F)c1`, the growth inhibition worked out at 24.9 ± 21%.

With `Cc1cc(CN2CCN(c3c(Br)cnc4nc(-c5ccc(N6CCN(C)CC6)cc5)[nH]c34)CC2)no1`, the growth inhibition amounted to 40.4 ± 40%. Next, `CS(=O)(=O)CCNCc1ccc(-c2ccc3ncnc(Nc4ccc(OCc5ccccc5)c(Br)c4)c3c2)o1`: -2.35 ± 3.3%.
